{"source": "PubChem BioAssay AID652115", "about": "(Broad Institute, 2013)", "note": "“And” between values parts separate entries of the source, which are not always exact repeats. Equal entries are not always repeated. About 3,800 (1.2%) of roughly 330,000 compounds were called active. Rule as the data show it: active = inhibition above about 15%; inconclusive = no clear call, values can overlap the other calls; inactive = below that. What follows is part of a selection rich in actives, with near analogues and random picks from the rest. Some structures have more than one record in an assay (separate samples or runs), and their calls can disagree.", "data": [{"molecular_target": "NAD-dependent protein deacylase sirtuin-5, mitochondrial (Homo sapiens) (UniProt Q9NXA8)", "sequence (Q9NXA8 whole entry, looked up)": "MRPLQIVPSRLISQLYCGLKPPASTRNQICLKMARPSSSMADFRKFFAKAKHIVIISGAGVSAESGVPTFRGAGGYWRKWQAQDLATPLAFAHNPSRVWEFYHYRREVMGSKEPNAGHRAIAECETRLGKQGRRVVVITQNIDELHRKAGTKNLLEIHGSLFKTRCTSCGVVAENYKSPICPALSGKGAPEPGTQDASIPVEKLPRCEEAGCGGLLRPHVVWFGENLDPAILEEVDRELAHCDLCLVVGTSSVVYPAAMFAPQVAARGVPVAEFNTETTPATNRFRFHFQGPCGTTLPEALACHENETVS", "assay": "blockers of sirtuin-5 deacylase activity – biochemical, fluorescence imaging, single point, set 5, primary screen (AID 652115)", "conditions": "Purified SirT5, succinyl-peptide AMC, trypsin-coupled fluorescence; at 15 µM; stronger effect = higher value", "values": [{"smiles": "C[C@H]1CN([C@@H](C)CO)C(=O)c2cccc(NC(=O)Nc3ccc(C(F)(F)F)cc3)c2O[C@H]1CN(C)C(=O)NC1CCCCC1", "inhibition": "2.24% (inactive)"}, {"smiles": "O=C(Nc1nnc(C2CC2)s1)c1ccccn1", "inhibition": "23.4% (active)"}, {"smiles": "Cc1ccc(-c2cnc3c(c2)C(=O)N([C@@H](C)CO)C[C@H](C)[C@H](CN(C)C(=O)c2cccnc2)O3)cc1", "inhibition": "1.09% (inactive)"}, {"smiles": "COCOCCn1cc(CN2CCS(=O)(=O)N(Cc3ccc(-c4cccc(N(C)C)c4)cc3)C(CC(C)C)C2=O)nn1", "note": "(stereo unspecified)", "inhibition": "-0.197% (inactive)"}, {"smiles": "COc1ccccc1NC(=O)Nc1ccc2c(c1)OC[C@H](C)NC[C@H](C)[C@@H](OC)CN(C)C2=O", "inhibition": "6.5% (inactive)"}, {"smiles": "CN1C(=O)c2cc(NC(=O)Cc3cccs3)ccc2OC[C@@H]2O[C@@H](CC(=O)N[C@@H]3CCN(Cc4ccccc4)C3)CC[C@H]21", "inhibition": "-2.4% (inactive)"}, {"smiles": "CC(C)NC(=O)N1[C@@H]2c3ccc(-c4ccc(F)cc4)c(=O)n3C[C@@H]2[C@@H](CO)[C@@H]1C(=O)N1CCOCC1", "inhibition": "-2.98% (inactive)"}, {"smiles": "Cc1cnc(C)c(N2CCN(C(=O)C3CCC(=O)N(CCc4cccc(F)c4)C3)CC2)n1", "note": "(stereo unspecified)", "inhibition": "-3.12% (inactive)"}, {"smiles": "O=C(C[C@@H]1C[C@@H]2c3cc(NS(=O)(=O)c4ccc(F)cc4)ccc3O[C@@H]2[C@H](CO)O1)NCc1cc(F)ccc1F", "inhibition": "-3.29% (inactive)"}, {"smiles": "Cc1ccc(S(=O)(=O)N[C@@H]2CC[C@@H](CC(=O)O)O[C@@H]2CO)cc1", "inhibition": "1% (inactive)"}, {"smiles": "COc1ccccc1CNC(=O)C[C@H]1C[C@@H]2c3cc(NC(=O)Nc4ccccc4F)ccc3O[C@@H]2[C@H](CO)O1", "inhibition": "-5.72% (inactive)"}, {"smiles": "COc1ccccc1-c1cnc2c(c1)C(=O)N([C@@H](C)CO)C[C@@H](C)[C@H](CN(C)Cc1cccnc1)O2", "inhibition": "0.854% (inactive)"}, {"smiles": "COCCNC(=O)C1CCN(S(=O)(=O)c2ccc3c(c2)OCCO3)CC1", "inhibition": "-1.09% (inactive)"}, {"smiles": "C[C@H]1CN([C@@H](C)CO)S(=O)(=O)c2ccc(C3=CCCC3)cc2O[C@@H]1CN(C)Cc1ccccc1", "inhibition": "24.3% (active)"}, {"smiles": "C[C@@H](NC(=O)C[C@H]1C[C@@H]2c3cc(NC(=O)Nc4ccccc4F)ccc3O[C@@H]2[C@H](CO)O1)c1ccccc1", "inhibition": "1.89% (inactive)"}, {"smiles": "COc1ccc(Cn2c(=S)[nH]c3cc(C(=O)N4CCCCC4)ccc3c2=O)cc1", "inhibition": "16.6% (active)"}, {"smiles": "CO[C@@H]1CN(C)C(=O)c2ccc(NS(=O)(=O)c3ccc(Cl)cc3)cc2OC[C@@H](C)N(C)C[C@H]1C", "inhibition": "-8.92% (inactive)"}, {"smiles": "COc1cc(OC)c(S(=O)(=O)Nc2ccccc2C(=O)O)cc1S(=O)(=O)Nc1ccccc1C(=O)O", "inhibition": "0.719% (inactive)"}, {"smiles": "CC1CCN(C(=S)c2cccc(O)c2)CC1", "inhibition": "0.61% (inactive)"}, {"smiles": "C[C@H]1CN([C@@H](C)CO)C(=O)c2cc(-c3cccc(F)c3)cnc2O[C@@H]1CN(C)C(=O)c1ccccn1", "inhibition": "0.073% (inactive)"}, {"smiles": "CCCNC(=S)N1CCC(NC(=O)c2ccc(OC)cc2)CC1", "inhibition": "2.19% (inactive)"}, {"smiles": "Cc1cc(C)cc(C(=O)NC2C(=O)N3C(C(=O)O)=C(CSc4nnc(C)s4)CSC23)c1", "note": "(stereo unspecified)", "inhibition": "-0.622% (inactive)"}, {"smiles": "C[C@@H]1CN([C@@H](C)CO)S(=O)(=O)c2ccc(-c3ccc(F)cc3)cc2O[C@@H]1CN(C)CC1CC1", "inhibition": "-1.76% (inactive)"}, {"smiles": "Cc1ccnc(NC(=O)c2ccc(Cl)c([N+](=O)[O-])c2)c1", "inhibition": "-6.51% (inactive)"}, {"smiles": "O=C(c1ccc(F)cc1)N1CC(=O)N2[C@@H](CO)[C@H](c3ccc(C4=CCCC4)cc3)[C@@H]2C1", "inhibition": "-4.25% (inactive)"}, {"smiles": "COc1ccc(S(=O)(=O)NCC(=O)NCc2cc(=O)n(C)c(=O)n2C)cc1F", "inhibition": "-2% (inactive)"}, {"smiles": "CCCC#Cc1ccc([C@H]2[C@@H](CO)N3CCCCN(S(=O)(=O)CC)C[C@H]23)cc1", "inhibition": "-3.78% (inactive)"}, {"smiles": "CN1[C@@H]2c3ccc(-c4cccc(F)c4)c(=O)n3C[C@@H]2[C@@H](CO)[C@@H]1C(=O)NC1CCC1", "inhibition": "1.95% (inactive)"}, {"smiles": "O=C(Cc1cccnc1)N[C@H]1CC[C@H](CCn2cc(-c3ccccc3F)nn2)O[C@H]1CO", "inhibition": "-1.27% (inactive)"}, {"smiles": "CC(Oc1ccccc1F)C(=O)NN", "note": "(stereo unspecified)", "inhibition": "5.06% (inactive)"}, {"smiles": "O=C1CCC(C(=O)N2CCC(O)(c3ccccc3)CC2)CN1CCc1ccccc1", "note": "(stereo unspecified)", "inhibition": "15.1% (active)"}, {"smiles": "C[C@@H]1CN([C@H](C)CO)C(=O)Cc2cc(NC(=O)Nc3ccc(F)cc3)ccc2O[C@@H]1CN(C)Cc1ccc2c(c1)OCO2", "inhibition": "32.7% (active)"}, {"smiles": "COc1ccc2c3c(n(C)c2c1)[C@H](CO)N(C(=O)Nc1cccc(F)c1)CC31CN(Cc2nccs2)C1", "inhibition": "2.85% (inactive)"}, {"smiles": "CN(C)C(=O)[C@@H]1[C@@H](CO)[C@@H]2Cn3c(ccc(-c4ccccc4)c3=O)[C@@H]2N1CCC(F)(F)F", "inhibition": "0.07% (inactive)"}, {"smiles": "C[C@H](CO)N1C[C@H](C)[C@H](CN(C)C(=O)Nc2ccc(F)cc2)OCCCC[C@H](C)Oc2ccc(NC(=O)CCC(F)(F)F)cc2C1=O", "inhibition": "-0.898% (inactive)"}, {"smiles": "C[C@@H]1CN([C@@H](C)CO)C(=O)c2cc(-c3cncnc3)cnc2O[C@H]1CN(C)Cc1cncnc1", "inhibition": "4.33% (inactive)"}, {"smiles": "CCCC(=O)N1CC2(C1)CN(C(=O)Nc1cccc(F)c1)[C@@H](CO)c1c2c2ccc(OC)cc2n1C", "inhibition": "7.29% (inactive)"}, {"smiles": "Cc1ccc(SCC(=O)Nc2nncs2)cc1", "inhibition": "-2.47% (inactive)"}, {"smiles": "Cc1ccc(S(=O)(=O)Nc2ccc3c(c2)C(=O)N([C@@H](C)CO)C[C@@H](C)[C@H](CN(C)Cc2ccc4c(c2)OCO4)OCCCC[C@@H](C)O3)cc1", "inhibition": "4.41% (inactive)"}, {"smiles": "Cc1noc(C)c1/C=N/Nc1ccc2ccccc2n1", "inhibition": "-4.8% (inactive)"}, {"smiles": "CN1C(=O)c2cc(NC(=O)NC3CCCC3)ccc2OC[C@@H]2O[C@@H](CC(=O)O)CC[C@H]21", "inhibition": "-7.32% (inactive)"}, {"smiles": "COc1ccc(CN(C)C[C@H]2Oc3c(NS(=O)(=O)c4ccccc4)cccc3C(=O)N([C@H](C)CO)C[C@@H]2C)cc1", "inhibition": "6.84% (inactive)"}, {"smiles": "CCCNC(=O)N1CC(=O)N2[C@H](CO)[C@H](c3ccc(C#Cc4cccc(OC)c4)cc3)[C@H]2C1", "inhibition": "-0.038% (inactive)"}, {"smiles": "O=S(=O)(c1ccccc1F)N1[C@@H]2CNC[C@H]1C2c1ccc(-c2cncnc2)cc1", "note": "(stereo partly specified)", "inhibition": "-2.66% (inactive)"}, {"smiles": "C[C@@H]1CN([C@H](C)CO)S(=O)(=O)c2ccc(C#CC3CCCCC3)cc2O[C@H]1CN(C)C(=O)Cc1ccncc1", "inhibition": "0.678% (inactive) and -0.925% (inactive) and 15.2% (active)"}, {"smiles": "CC=Cc1ccc2n(c1=O)C[C@@H]1[C@@H](CO)[C@H](C(=O)NCC3CC3)[C@H]2N1C(=O)c1ccccc1", "note": "(mixture of isomers)", "inhibition": "-10.5% (inactive)"}, {"smiles": "Cc1nnc(NC(=O)c2ccc3nccnc3c2)s1", "inhibition": "16.3% (active)"}, {"smiles": "C[C@@H]1CN([C@H](C)CO)C(=O)c2cccc(NS(C)(=O)=O)c2O[C@@H]1CN(C)S(=O)(=O)c1cccs1", "inhibition": "1.65% (inactive)"}, {"smiles": "C=CCOc1cccc(C2C(C(=O)c3ccc(C)o3)=C(O)C(=O)N2c2nnc(C)s2)c1", "note": "(stereo unspecified)", "inhibition": "-0.578% (inactive)"}, {"smiles": "COc1ccccc1C(=O)NCc1nnc(SC(C)C(=O)Nc2nccs2)n1C", "note": "(stereo unspecified)", "inhibition": "-2% (inactive)"}, {"smiles": "COc1ccc(CN(C)C[C@H]2Oc3c(NS(=O)(=O)c4ccc(C)cc4)cccc3C(=O)N([C@@H](C)CO)C[C@@H]2C)cc1", "inhibition": "-2.22% (inactive)"}, {"smiles": "C[C@@H]1CCCCO[C@H](CN(C)Cc2ccc(C(F)(F)F)cc2)[C@H](C)CN([C@H](C)CO)C(=O)c2cc(NC(=O)Nc3ccc(F)cc3)ccc2O1", "inhibition": "5.62% (inactive)"}, {"smiles": "CN1CCN(C(=O)C[C@H]2CC[C@@H](NC(=O)c3ccc4c(c3)OCO4)[C@H](CO)O2)CC1", "inhibition": "1.96% (inactive)"}, {"smiles": "Cc1ccc(-c2csc(NC(=O)Cn3[nH]c(=O)c4ccccc4c3=O)n2)cc1", "inhibition": "112% (active)"}, {"smiles": "Nc1nc2c(ncn2[C@@H]2O[C@H](CNS(=O)(=O)N3CCc4ccccc4C3)[C@@H](O)[C@H]2O)c(=O)[nH]1", "inhibition": "2.78% (inactive)"}, {"smiles": "C[C@@H]1CN([C@@H](C)CO)C(=O)c2cc(NC(=O)C3CC3)ccc2O[C@H]1CN(C)C", "inhibition": "41.9% (active) and -3.15% (inactive)"}, {"smiles": "COc1ccccc1S(=O)(=O)N(C)C[C@H]1Oc2cc(C#CCC3CCCC3)ccc2S(=O)(=O)N([C@@H](C)CO)C[C@H]1C", "inhibition": "16.1% (active)"}, {"smiles": "C=CCC[C@H](Cc1ccc(F)cc1)C(=O)OC[C@@H](NC(=O)[C@@H](CC=C)CC(=O)N[C@H](CO)Cc1ccccc1)C(C)(C)C", "inhibition": "0.931% (inactive)"}, {"smiles": "CCc1cccc(NC(=O)O[C@H]2[C@H](OC(=O)Nc3ccccc3-c3ccccc3)[C@H](OC(=O)Nc3ccccc3-c3ccccc3)[C@@H](OC)O[C@@H]2CO)c1", "inhibition": "17.1% (active)"}, {"smiles": "O=C(NCCc1ccc(F)cc1)c1n[nH]c2ccccc12", "inhibition": "9.38% (inactive)"}, {"smiles": "CCCCNC(=O)C[C@@H]1C[C@@]2(C(=O)OCC)CCC=C2N(Cc2ccco2)C1=O", "inhibition": "4.42% (inactive)"}, {"smiles": "CC(=O)c1nc2ccccc2n1Cc1ccccc1", "inhibition": "-2.51% (inactive)"}, {"smiles": "C[C@H](CO)N1C[C@H](C)[C@H](CN(C)Cc2ccc(Oc3ccccc3)cc2)Oc2c(NC(=O)CCCCCC(=O)Nc3ccccc3N)cccc2C1=O", "inhibition": "10.2% (inactive)"}, {"smiles": "COc1ccc(C2NC(=O)N(C)C(C)=C2[N+](=O)[O-])cc1", "note": "(stereo unspecified)", "inhibition": "2.48% (inactive)"}, {"smiles": "C[C@@H]1CN([C@H](C)CO)S(=O)(=O)c2ccc(-c3cncnc3)cc2O[C@H]1CN(C)C(=O)Cc1ccccc1", "inhibition": "1.64% (inactive)"}, {"smiles": "CO[C@@H]1CC[C@H]2CCN(C)C(=O)[C@@H](C)CN(C)C(=O)c3cccc(C#N)c3OC[C@@H]1O2", "inhibition": "-2.44% (inactive)"}]}]}
